Laboratory results published in article PMC8384837, “Expanding the binding specificity for RNA recognition by a PUF domain”.

Legend:
Assay in all cases: yeast three-hybrid, YBZ-1, SC-Leu-His + 0.5 mM 3-AT, 4 days
Conditions in all cases: tags: N-Gal4 AD-HA kept; label: inside an RPR1-promoter hybrid RNA with tandem MS2 sites; ssRNA
PUM1 PUF domain R7-GCL = PUM1 PUF domain R7-GCL (Homo sapiens, UniProt Q14671 828-1176, S1079G;N1080C;E1083L)
How it was run: (§1)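 Pumilio-1 PUF domain libraries, randomized at the three base-contacting residues of each repeat, were co-expressed with matching RNA elements from a centromeric plasmid in strain YBZ-1, which carries a LexA–MS2 coat fusion and a HIS3 reporter. Transformants grew for four days on SC-Leu (input) or on SC-Leu-His + 0.5 mM 3-AT (selection), and the repeat regions were PCR-amplified and Illumina-sequenced. The interaction score is the log change in variant frequency from input to selection. That logarithm is base 2, with a pseudocount of 1 where a variant was absent.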

PUM1 PUF domain R7-KSS = PUM1 PUF domain R7-KSS (Homo sapiens, UniProt Q14671 828-1176, S1079K;N1080S;E1083S)
How it was run: as §1

PUM1 PUF domain R7-KRA = PUM1 PUF domain R7-KRA (Homo sapiens, UniProt Q14671 828-1176, S1079K;N1080R;E1083A)
How it was run: as §1

PUM1 PUF domain R1-RQE = PUM1 PUF domain R1-RQE (Homo sapiens, UniProt Q14671 828-1176, S863R;R864Q;Q867E)
How it was run: as §1

PUM1 PUF domain R1-KCT = PUM1 PUF domain R1-KCT (Homo sapiens, UniProt Q14671 828-1176, S863K;R864C;Q867T)
How it was run: as §1

PUM1 PUF domain R1-HKR = PUM1 PUF domain R1-HKR (Homo sapiens, UniProt Q14671 828-1176, S863H;R864K;Q867R)
How it was run: as §1

PUM1 PUF domain R1-TLE = PUM1 PUF domain R1-TLE (Homo sapiens, UniProt Q14671 828-1176, S863T;R864L;Q867E)
How it was run: as §1

PUM1 PUF domain R4-GWP = PUM1 PUF domain R4-GWP (Homo sapiens, UniProt Q14671 828-1176, N971G;H972W;Q975P)
How it was run: as §1

PUM1 PUF domain R2-LWD = PUM1 PUF domain R2-LWD (Homo sapiens, UniProt Q14671 828-1176, N899L;Y900W;Q903D)
How it was run: as §1

PUM1 PUF domain R5-KSM = PUM1 PUF domain R5-KSM (Homo sapiens, UniProt Q14671 828-1176, C1007K;R1008S;Q1011M)
How it was run: as §1

GGCUAGAACUAGUGGAUCCCCCGGCGCCCGGCGGCUCGAGCCCGGGUAAGUUUAAAUAGUCUGCAUGCCGCCGGGCGCCAUGCCUGCAGGUCGACUCUAGAAAACAUG
binding signal (PUM1 PUF domain R7-GCL): 2.65 log2 enrichment (interaction score) | binding signal (PUM1 PUF domain R7-KSS): 4.3 log2 enrichment (interaction score) | binding signal (PUM1 PUF domain R7-KRA): 3.25 log2 enrichment (interaction score)

GGCUAGAACUAGUGGAUCCCCCGGCGCCCGGCGGCUCGAGCCCGGGUAAGUGUAAAUCGUCUGCAUGCCGCCGGGCGCCAUGCCUGCAGGUCGACUCUAGAAAACAUG
binding signal (PUM1 PUF domain R1-RQE): 2.21 log2 enrichment (interaction score) | binding signal (PUM1 PUF domain R1-KCT): 6.39 log2 enrichment (interaction score)

GGCUAGAACUAGUGGAUCCCCCGGCGCCCGGCGGCUCGAGCCCGGGUAAGUGUAAAUUGUCUGCAUGCCGCCGGGCGCCAUGCCUGCAGGUCGACUCUAGAAAACAUG
binding signal (PUM1 PUF domain R1-HKR): 3.25 log2 enrichment (interaction score) | binding signal (PUM1 PUF domain R1-TLE): 4.15 log2 enrichment (interaction score)

GGCUAGAACUAGUGGAUCCCCCGGCGCCCGGCGGCUCGAGCCCGGGUAAGUGUACAUAGUCUGCAUGCCGCCGGGCGCCAUGCCUGCAGGUCGACUCUAGAAAACAUG
binding signal (PUM1 PUF domain R4-GWP): 7 log2 enrichment (interaction score)

GGCUAGAACUAGUGGAUCCCCCGGCGCCCGGCGGCUCGAGCCCGGGUAAGUCUAAAUAGUCUGCAUGCCGCCGGGCGCCAUGCCUGCAGGUCGACUCUAGAAAACAUG
binding signal (PUM1 PUF domain R7-KSS): 2.54 log2 enrichment (interaction score) | binding signal (PUM1 PUF domain R7-KRA): 5.25 log2 enrichment (interaction score)

GGCUAGAACUAGUGGAUCCCCCGGCGCCCGGCGGCUCGAGCCCGGGUAAGUGUAAAUAGUCUGCAUGCCGCCGGGCGCCAUGCCUGCAGGUCGACUCUAGAAAACAUG
binding signal (PUM1 PUF domain R4-GWP): 6.31 log2 enrichment (interaction score)

GGCUAGAACUAGUGGAUCCCCCGGCGCCCGGCGGCUCGAGCCCGGGUAAGUGUAUAUAGUCUGCAUGCCGCCGGGCGCCAUGCCUGCAGGUCGACUCUAGAAAACAUG
binding signal (PUM1 PUF domain R4-GWP): 7.78 log2 enrichment (interaction score)

GGCUAGAACUAGUGGAUCCCCCGGCGCCCGGCGGCUCGAGCCCGGGUAAGUGUAAAUGGUCUGCAUGCCGCCGGGCGCCAUGCCUGCAGGUCGACUCUAGAAAACAUG
binding signal (PUM1 PUF domain R1-RQE): 1.2 log2 enrichment (interaction score) | binding signal (PUM1 PUF domain R1-KCT): 3.31 log2 enrichment (interaction score) | binding signal (PUM1 PUF domain R1-TLE): 3.5 log2 enrichment (interaction score)

GGCUAGAACUAGUGGAUCCCCCGGCGCCCGGCGGCUCGAGCCCGGGUAAGUGUAAAAAGUCUGCAUGCCGCCGGGCGCCAUGCCUGCAGGUCGACUCUAGAAAACAUG
binding signal (PUM1 PUF domain R2-LWD): 5.97 log2 enrichment (interaction score)

GGCUAGAACUAGUGGAUCCCCCGGCGCCCGGCGGCUCGAGCCCGGGUAAGUGUCAAUAGUCUGCAUGCCGCCGGGCGCCAUGCCUGCAGGUCGACUCUAGAAAACAUG
binding signal (PUM1 PUF domain R5-KSM): 3.66 log2 enrichment (interaction score)
